Active and inactive are the calls of the source. Unless noted, no rule for the calls is given here.

The first test is described as follows: cell viability in Huh7 cells, primary screen, cytotoxicity control for HCV replication inhibitor project, CellTiter-Glo luminescence, basal, 48 h (AID 1143).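 Also: Huh7 hepatoma cells carrying a hepatitis C replication reporter with no stimulus; test concentration not given here.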 The settings on record: Huh7 HCV replicon, higher = more signal, called active from +8 up or from −8 down.
`COCCOC(=O)N1C(=O)[C@@]2(c3cc(C#CCCO)ccc31)[C@H](c1ccccc1OCCO)N1[C@H](c3ccccc3)[C@H](c3ccccc3)OC(=O)[C@H]1[C@@H]2C(=O)N1CCc2cc(OC)c(OC)cc2C1`: the z-score was -1.07 (inactive).

In the case of `COC(=O)[C@@H]1N=C(c2ccc(OCCCO)cc2)O[C@@H]1c1ccccc1CN=[N+]=[N-]`, the z-score was -1.04 (inactive).

Regarding `COC(=O)[C@H](Cc1ccc(O)cc1)N1CC2=CCCC=C[C@@H]2[C@H]1[C@H](O)Cc1ccccc1`, the z-score is -0.567 (inactive).

Take `C=CC[C@@]1(C(=O)N(C)C)N=C(c2ccc(OCCCO)cc2)O[C@@H]1c1ccccc1`: the z-score is -1.45 (inactive).

Another test can be described thus: P. aeruginosa biofilm formation inhibitors, primary screen, PAO1 strain, BacTiter-Glo luminescence, LB-PBS (AID 1144). The settings on record: 12 h, higher = more signal.
As to `CO[C@H]1O[C@H](CO)[C@@H](OC(=O)Nc2ccccc2)[C@@H]2OC(=O)[C@H](Cc3ccccc3)C/C=C/C[C@@H](Cc3ccccc3)C(=O)O[C@@H]12`, the z-score is -0.805 (inactive).

For `CCCCC(=C=CC[C@@H](O)c1ccc(OCCO)cc1)C[C@@H](O)c1ccccn1`, the z-score is 0.412 (inactive).

Consider `C=CCC(OC(C)=O)[C@@H]1[C@@H](N(Cc2cccc3ccccc23)C(=O)c2ccc(-c3ccccc3)cc2)c2cc(OCCCO)ccc2N1C(=O)c1ccc2ccccc2n1` (stereo partly specified), for which the z-score is 0.409 (inactive).

For `COCCOC(=O)N1C(=O)[C@@]2(c3cc(C#CC4(O)CCCCCC4)ccc31)[C@H](c1ccc(OCCO)cc1)N1[C@H](c3ccccc3)[C@H](c3ccccc3)OC(=O)[C@H]1[C@@H]2C(N)=O`, the z-score was 0.323 (inactive).

Regarding `COc1ccc([Si](C)(C)[C@H]2[C@H](CCO)O[C@@]3(C(=O)N(Cc4ccc(N5CCOC5=O)cc4)c4ccccc43)[C@@H]2C)cc1`, the z-score is -0.232 (inactive).

For the compound `Cc1c(-c2ccc(-c3ccc(Cl)c(Cl)c3)o2)nc(-c2ccccc2)c2c1CO[Si]2(C(C)C)C(C)C`, the z-score is 0.163 (inactive).

On to `O=C1OCCC=C[C@H]2OC34C=CCN(CCN5CCOCC5)C(=O)[C@H]3N(CCCO)C(=O)[C@@H]4C12` (stereo partly specified), for which the z-score is -0.561 (inactive).

Regarding `COC(=O)[C@@]1(Cc2ccc(F)cc2)[C@H]2c3cc(C(=O)N(C)C)n(CCO)c3C[C@H]2CN1C(=O)c1ccccc1`, the z-score was -0.0693 (inactive).

Turning to `CC(C)C[C@H]1NC(=O)[C@@H](C)NC(=O)[C@@]23C(=O)N[C@@H](Cc4ccccc4)C2[C@H](C)[C@@]2(C)O[C@H]2C3/C=C/C/C=C\CNC1=O` (stereo partly specified), the z-score was 0.541 (inactive).

Regarding `N#Cc1ccc(C(O)C2C=CC3C(=O)N(c4ccccc4)C(=O)C3N2Nc2ccc([N+](=O)[O-])cc2)cc1` (stereo unspecified), the z-score is -0.532 (inactive).

For `CN(C)CCCC[C@@H]1NC(=O)[C@@H]2C[C@H](C(=O)NCc3ccc(F)cc3)[C@H](c3ccc(O)cc3)N2C1=O`, the z-score is -0.886 (inactive).

`CC(=O)c1ccc(C(O)C2C=CC3C(=O)N(C)C(=O)C3N2NC(=O)OC(C)(C)C)cc1` (stereo unspecified): the z-score was 0.626 (inactive).

With `CO[C@H]1O[C@H](CO)[C@@H](OC(=O)Nc2ccc3c(c2)OCO3)[C@@H]2OC(=O)[C@@H](Cc3ccccc3)C/C=C/C[C@H](Cc3ccccc3)C(=O)O[C@@H]12`, the z-score is 0.293 (inactive).

Take `O=C1NC(=O)C2C1C=CC(C(O)c1cccc(O)c1)N2Nc1ccc(Cl)cc1Cl` (stereo unspecified): the z-score is -0.355 (inactive).

Regarding `Cc1ccc(S[C@]2(C(=O)NCCCN(C)C)CC(=O)N(Cc3ccccc3Cl)[C@@H]2c2ccc(CO)cc2I)cc1`, the z-score was 0.601 (inactive).

Consider `O=c1cccc(-c2ccccc2C(F)(F)F)o1`, for which the z-score was 0.0176 (inactive).

As for `COCCOC(=O)N1C(=O)[C@@]2(c3cc(C#CCC(C(=O)OC)C(=O)OC)ccc31)[C@H](c1ccc(OCCO)cc1)N1[C@H](c3ccccc3)[C@H](c3ccccc3)OC(=O)[C@H]1[C@@H]2C(=O)N1CCCCCCC1`, the z-score is -0.147 (inactive).

Consider `C[C@H]1NC(=O)C([C@@H](C)OCc2ccccc2)NC(=O)[C@@]23C(=O)N[C@@H](Cc4ccccc4)C2[C@H](C)[C@@]2(C)O[C@H]2C3/C=C/C/C=C\CNC1=O` (stereo partly specified), for which the z-score is 1.3 (inactive).

On to `COCC(=C=CC[C@@H](O)c1cccc(OCCO)c1)C[C@@H](O)COCc1ccccc1`, for which the z-score is 0.125 (inactive).

Turning to `C=C(CCCC)C(=O)CC[C@H](OC(C)=O)c1ccccc1OCCO`, the z-score was 1.09 (inactive).

`CCC[C@@H]1C=C(C(=O)OCC)[C@H](c2ccccc2)N1S(=O)(=O)c1ccc(C)cc1`: the z-score was 1.18 (inactive).

Regarding `COCCOC(=O)N1C(=O)[C@@]2(c3cc(C#CC4(O)CCCCCC4)ccc31)[C@H](C(=O)N1CCc3cc(OC)c(OC)cc3C1)[C@H]1C(=O)O[C@H](c3ccccc3)[C@H](c3ccccc3)N1[C@@H]2c1ccc(O)cc1`, the z-score is 0.0231 (inactive).

The record behind these values is PubChem BioAssay.
